The list is not random: actives were taken first. Their share in the collection is about 10%.
L3MBTL1 block – qHTS Assay for the Inhibitors of L3MBTL1 | Lethal(3)malignant brain tumor-like protein 1 (Homo sapiens), Q9Y468 | AlphaScreen L3MBTL1–H3K9me1 peptide binding | Potency, µM (titrated, usually from 57.1 µM), actives largely listed as inhibitors | actives 0.66% (n = 230,000); further: nearly all actives have a fitted effect of over 60% in size
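AlphaScreen assay: L3MBTL1 (50 nM final) was preincubated 30 min at room temperature with biotinylated H3(1-15)K9me1 peptide (75 nM final), then 30 min with library compounds; streptavidin donor and nickel chelate acceptor beads (10 ug/mL final) added, 30 min dark.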
BAZ2B block – qHTS Assay for Inhibitors of BAZ2B | actives 4.4% (n = 360,000) | AID 504333, 2011 | Potency, µM (highest dose often 114 µM), hits mostly inhibitors | Bromodomain adjacent to zinc finger domain protein 2B (Homo sapiens), Q9UIF8 | AlphaScreen BAZ2B-H3K14Ac peptide displacement; further: nearly all actives have a fitted effect of over 60% in size
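Compounds, titrated to a top concentration of 110 uM, were incubated 30 min at room temperature with preformed BAZ2B/acetyl-K14 H3 peptide complex (50 nM each). Proximity signal was measured by AlphaScreen after 20 min with beads.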
JMJD2A Tudor inh – qHTS Assay for Inhibitors of JMJD2A-Tudor Domain; Potency, µM (titrated, usually from 114 µM), most hits filed as inhibitors; AlphaScreen JMJD2A-Tudor / H3K4me3 peptide binding; actives 4.4% (n = 390,000); AID 504339, 2011; further: nearly all actives have a fitted effect of over 50% in size
HP1b binding inh – HTS for Inhibitors of HP1-beta Chromodomain Interactions with Methylated Histone Tails; AID 540317, 2011; AlphaScreen HP1-beta / biotin-H3K9me3 peptide binding; actives 0.56% (n = 390,000); Potency, µM (doses to about 114 µM), usual class: inhibitors; Chromobox protein homolog 1 (Homo sapiens), P83916; further: nearly all actives have a fitted effect of over 70% in size
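AlphaScreen: HP1-beta (50 nM) preformed 30 min with biotin-H3(1-18)K9me3 peptide (50 nM) in PBS pH 7.4, 0.01% Tween-20. Compound added for 30 min at RT, then streptavidin donor/nickel chelate acceptor beads (10 ug/mL) for 30 min.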
G9a block – qHTS Assay for Inhibitors of Histone Lysine Methyltransferase G9a; Histone-lysine N-methyltransferase EHMT2 (Homo sapiens), Q96KQ7; G9a H3K9 monomethylation, AlphaScreen, 2 h; Potency, µM (titrated, usually from 102 µM), most hits filed as inhibitors; actives 8.8% (n = 350,000); AID 504332, 2011; further: nearly all actives have a fitted effect of over 75% in size
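Enzyme 20 nM + cpd, 15 min RT; add b-H3K9 pep 500 nM / SAM 20 uM; 2 h RT; anti-H3K9me1 Ab 0.5 ug/mL + SA donor / anti-rabbit acceptor beads 20 ug/mL each, 10 min; AlphaScreen read.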
GLS inh – qHTS for Inhibitors of Glutaminase (GLS); Glutaminase kidney isoform, mitochondrial (Homo sapiens), O94925; actives 0.21% (n = 410,000); Potency, µM (titrated, usually from 45.5 µM), most hits filed as inhibitors; GLS enzymatic activity, qHTS titration; AID 624170, 2012
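hKGA; 45 mM KH2PO4 pH 8.2 + 0.02% Tween-20; cpd via pin tool; 1 mM Gln soln; GluOx/HRP/Amplex Red; RT 30 min; fluor. t0 & final.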
Each line names hits and unclear results; the compound was inactive in the other large screens. The call rests on the fitted dose curve; in most records, active means well fitted curve in the direction sought with a large enough effect; inconclusive means small, poorly fitted or top-dose-only effect, or another doubt; inactive means no such curve, though single readings can be large; an effect the other way counts as inactive or inconclusive.

COc1cc(C2C(C(C)=O)=C(C)Nc3ncnn32)ccc1O (stereo not given)	none
CCn1c(-c2cccc(S(=O)(=O)N3CCCC3)c2)n[nH]c1=S	JMJD2A Tudor inh 6.3µM, G9a block 8.9µM (no result: L3MBTL1 block)
COc1ccc(OC)c(/C=C(/C#N)c2nc(-c3ccc(-c4ccccc4)cc3)cs2)c1	none (no result: L3MBTL1 block)
CC(=O)NC(CC(=O)Nc1cccc(S(=O)(=O)N2CCOCC2)c1)c1ccccc1 (stereo not given)	none
CCCc1nc(SCC(=O)NCc2ccco2)c2c(=O)n(C)c(=O)n(C)c2n1	G9a block 44.7µM
CCN(CC)CCCN1C(=O)C(=O)/C(=C(/O)c2ccc(OC)cc2)C1c1ccco1 (stereo not given)	none (no result: L3MBTL1 block, BAZ2B block, G9a block)
O=C(Oc1ccc(O)cc1)C12CC3CC(CC(C3)C1)C2	JMJD2A Tudor inh 56µM, HP1b binding inh inconclusive, G9a block 40µM
COc1ccc(C2=CSC(/N=C/c3ccc(F)cc3)=NN2)cc1	JMJD2A Tudor inh inconclusive, HP1b binding inh inconclusive, G9a block 25.1µM, GLS inh inconclusive
CCCCN(CCCC)S(=O)(=O)c1ccc(SCC(=O)OCC)c([N+](=O)[O-])c1	JMJD2A Tudor inh inconclusive, HP1b binding inh 79µM (no result: L3MBTL1 block)
Cc1ccc(-n2ncc3c(NCCC4=CCCCC4)ncnc32)cc1	G9a block inconclusive (no result: L3MBTL1 block)
COc1ccc(Br)cc1CNC(=O)c1ccc2c(c1)nc1n2CCCCC1	none (no result: L3MBTL1 block)
CC(C)(C)c1csc(NC(=O)CCS(=O)(=O)c2ccc(F)cc2)n1	none (no result: L3MBTL1 block, BAZ2B block, JMJD2A Tudor inh, HP1b binding inh, G9a block)
O=c1cc(-c2ccco2)nc(SCc2cccc(Cl)c2)[nH]1	none (no result: G9a block)
O=C1CSC(c2ccc([N+](=O)[O-])cc2)N1Cc1ccccc1 (stereo not given)	none
O=C(Cn1cc(C(=O)C(F)(F)F)c2ccccc21)N1CCCCCC1	none (no result: L3MBTL1 block)
N#Cc1c(/N=C/C=C/c2ccccc2)sc2c1CCCC2	BAZ2B block 22µM, JMJD2A Tudor inh 45µM, HP1b binding inh 18µM, G9a block inconclusive, GLS inh inconclusive
Cc1ccc2cc(CN(CCO)Cc3nnnn3Cc3ccc(F)cc3)c(=O)[nH]c2c1	G9a block 31.6µM
Cc1ccccc1C(=O)Nc1cccc(-c2nc3cccnc3s2)c1	BAZ2B block inconclusive, JMJD2A Tudor inh 100µM (no result: L3MBTL1 block)
CCC(=O)Nc1nc(C)c(-c2csc(Nc3ccc(C(=O)O)cc3)n2)s1	G9a block 50µM, GLS inh inconclusive (no result: L3MBTL1 block)
Cc1cc(C)n2nc(C(=O)OCC(=O)c3ccccc3Cl)nc2n1	G9a block inconclusive
CSc1ccc(/C=C2/C(C)=C(CC(=O)O)c3cc(F)ccc32)cc1	G9a block inconclusive (no result: L3MBTL1 block, BAZ2B block, JMJD2A Tudor inh, HP1b binding inh)
COc1cc(/C=C2\SC(=S)N(CC(=O)Nc3ccccn3)C2=O)cc(OC)c1OC	BAZ2B block inconclusive, JMJD2A Tudor inh inconclusive, G9a block inconclusive
COc1ccc(C)cc1Nc1n[n+](-c2ccccc2)c(-c2ccc(N(C)C)cc2)s1	BAZ2B block 28µM, JMJD2A Tudor inh 50µM, HP1b binding inh inconclusive, G9a block 50µM
CCOC(=O)C1=C(O)C(=O)NC(c2ccccc2)=C(OCC)C1	G9a block 44.7µM
CCC(C)NC(=O)CSc1nc2cc3c(cc2c(=O)n1CCCC(=O)NCCc1ccc(OC)c(OC)c1)OCO3 (stereo not given)	none (no result: L3MBTL1 block)
CN(C)CC(CCCCC(CN(C)C)C(=O)c1ccccc1)C(=O)c1ccccc1 (stereo not given)	G9a block 50µM
O=[N+]([O-])c1ccc(N2CCCCC2)cc1N1CCOCC1	none
Cc1noc(NS(=O)(=O)c2ccc(N/C=C\C(=O)c3ccncc3)cc2)c1C	G9a block 50µM (no result: L3MBTL1 block)
CN(c1ccccc1)S(=O)(=O)c1cccc(NC(=O)CN2C(=O)NC3(CCCC3)C2=O)c1	G9a block 56µM
CC(=O)c1cc(C(=O)Nc2ccccc2C(=O)O)oc1C	L3MBTL1 block inconclusive, JMJD2A Tudor inh 56µM, G9a block 50µM
Cc1cc(S(=O)(=O)N2CCN(CC(=O)N(C)Cc3ccccc3)CC2)ccc1Br	G9a block 56.2µM
